Autofluor counter: compound fluorescence in toxin protease inhibitor counterscreen. fluorescence intensity (concentration not given with the values). AID 624483. 360,000 compounds, 3.1% hits. compound autofluorescence counterscreen, microsphere flow cytometry; active compounds read high; in the data active means fluorescence intensity above about 16000; inconclusive means no clear call, values can overlap the other calls
BoNT A protease: blocks Botulinum neurotoxin A light chain protease. multiplex microsphere protease substrate cleavage, flow cytometry. inhibition, % at 10 µM. 360,000 compounds, 0.17% hits; further: plate controls were buffer without enzyme for full effect and enzyme alone for no effect
BoNT F protease: blocks Botulinum neurotoxin F light chain protease | inhibition, % at 10 µM | 360,000 compounds, 0.22% hits | AID 588497 | Multiplex microsphere protease cleavage assay, flow cytometry; in the data active means inhibition above about 35%, passing the limit was not always enough; inconclusive means no clear call, values can overlap the other calls; further: plate controls were buffer without enzyme for full effect and enzyme alone for no effect
MazF activator: MazEF (E. coli) toxin RNase activation; activation, % at 20 µM; FAM/BHQ RNA-DNA oligo cleavage fluorescence, 5 h; P0AE70; 350,000 compounds, 0.32% hits; in the data active means activation above about 50%
Target sequence (P0AE70 whole entry, looked up): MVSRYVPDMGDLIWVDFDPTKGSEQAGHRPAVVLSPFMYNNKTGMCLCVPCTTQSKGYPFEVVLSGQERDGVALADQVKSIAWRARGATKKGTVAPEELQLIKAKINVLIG
DUSP3 inh: inhibitors of human VHR1 phosphatase (DUSP3); recombinant VHR phosphatase, pNPP absorbance; inhibition, % at 13.3 µM; 290,000 compounds, 0.52% hits; P51452; in the data active means inhibition above about 50%
Target sequence (P51452 whole entry, looked up): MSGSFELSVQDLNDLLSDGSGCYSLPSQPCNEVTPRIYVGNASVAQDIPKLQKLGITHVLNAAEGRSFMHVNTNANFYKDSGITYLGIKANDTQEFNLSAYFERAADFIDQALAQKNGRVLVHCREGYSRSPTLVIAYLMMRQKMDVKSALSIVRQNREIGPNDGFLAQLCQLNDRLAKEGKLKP
Anthrax LF prot: anthrax lethal factor protease inhibition. P15917. multiplex microsphere protease cleavage assay, LF. inhibition, % at 10 µM. 360,000 compounds, 0.12% hits. AID 588501; further: plate controls were buffer without enzyme for full effect and enzyme alone for no effect
* = called active by the depositor; i = inactive; ? = inconclusive; / = not tested or not shown. Only some compounds are listed: those with a hit (about 4.1% of all), similar ones and a draw of the others. Unless noted, no stated cut-off is given here; in the data, active means inhibition above about 30%; inconclusive means no clear call, values can overlap the other calls; inactive means below that.

SMILES | Autofluor counter | BoNT A protease | BoNT F protease | MazF activator | DUSP3 inh | Anthrax LF prot
Cc1cc(NC(=O)CSc2ccc(Cl)cc2)no1 | 22791* | 2 | 2 | -4 | 21 | -1
CCn1c(SCC(=O)NC2CCCCC2)nnc1-c1cccs1 | 20887* | 4 | 3 | 1 | -19 | -17
CN1CCN(c2ccc(CNC(=O)c3cccc4c(-c5ccc(F)c(F)c5)coc34)cc2)CC1 | 3446 | 0 | -14 | / | / | -4
CNc1nc(Oc2ccccc2C(=O)OC)nc(SC)n1 | 21738* | 3 | 5 | 2 | 14 | 2
CN(C)S(=O)(=O)c1ccc(N2CCCC2)c(C(=O)OCC(=O)NC2(C#N)CCCCC2)c1 | 6523 | 1 | -2 | 0 | / | ?
COc1cc(NC2c3ncccc3C(=O)N2Cc2ccco2)cc(OC)c1 (stereo not drawn) | 20554* | 0 | -4 | 5 | 25 | -9
Cc1ccc(S(=O)(=O)c2c(N)n(NC(=O)c3ccccc3C)c3nc4ccccc4nc23)cc1 | 22674* | 0 | -2 | -2 | 12 | 0
COc1cccc(/C(O)=C2\C(=O)C(=O)N(c3ccccn3)C2c2cccc(OC)c2OC)c1 (stereo not drawn) | 21089* | 1 | 1 | -6 | 10 | 0
COc1ccc(/C=N/N2C(=N)SCC2=O)cc1 | 4599 | -1 | -3 | -7 | 13 | 5
CCCCNC(=O)C1(C)CCN1C(=O)c1ccc(OC)c(F)c1 (stereo not drawn) | 3959 | 0 | 6 | / | / | -7
CCCN(CCC)C(=O)c1ccccc1C(=O)N(CCC)CCC | 3866 | -2 | -15 | -2 | -16 | -7
Cc1cc(C)nc(N2CCC(C(=O)NCCc3ccc(Cl)cc3)CC2)n1 | 3478 | 0 | -4 | 1 | 34 | 4
COc1ccc(-n2c(-c3ccco3)n[nH]c2=S)cc1 | 22219* | 3 | 4 | 5 | -2 | -3
CCCOc1cc(N(CC)CC)ccc1/C=C(/C#N)c1nc2ccc(C)cc2[nH]1 | 23823* | 3 | 45* | -504 | -9 | 2
COc1ccccc1CNC(=O)C1CCN(S(=O)(=O)c2ccc(N3CCCC3=O)cc2)CC1 | 4775 | -2 | 1 | 7 | 30 | -2
O=C(Nc1ccccc1N1CCN(C(=O)c2ccc(Cl)cc2)CC1)c1cc2ccccc2o1 | 4183 | 1 | 7 | -10 | 21 | 2
CC(NC(=O)C1CCC(=O)N1Cc1ccccc1Cl)c1ccccc1 (stereo not drawn) | 4075 | 1 | 31 | 4 | 31 | -7
CCNC(=S)NNC(=O)c1cc(-c2cc(C)ccc2C)nc2ccccc12 | 19654* | 1 | 3 | 3 | 13 | -1
O=C(c1ccc2c(c1)OCCO2)N1CCN(c2ccccn2)CC1 | 17835* | -38 | -60 | 4 | 30 | -10
CCOc1ccc(NC(=O)C2CC(=O)N(CCc3ccc(OC)c(OC)c3)C2)cc1OCC (stereo not drawn) | 3473 | 0 | -4 | -9 | / | -12
CCNS(=O)(=O)c1ccc(CCC(=O)N2CCN(Cc3ccccc3)CC2)cc1 | 4081 | 0 | ? | 8 | 49 | 13
CC1CN(C2CCN(S(=O)(=O)Cc3ccccc3)CC2)CC(C)O1 (stereo not drawn) | 22746* | 0 | 2 | 1 | -6 | -2
COc1ccc(Cl)cc1N=Cc1c(O)c2ccccc2oc1=O | 3725 | 7 | ? | -2 | 17 | 0
O=C(Nc1cccc(C(F)(F)F)c1)c1ccc(Cn2cc(Br)cn2)o1 | 17799* | 5 | 5 | 3 | 30 | -11
CCCCN(CCCC)S(=O)(=O)c1ccc2oc(C(=O)N3CCOCC3)c(C)c2c1 | 24116* | -2 | -3 | 4 | 18 | -1
SMILES | Autofluor counter | BoNT A protease | BoNT F protease | MazF activator | DUSP3 inh | Anthrax LF prot
Cc1ccc(-n2ncc(C(=O)NCc3ccc4c(c3)OCO4)c2NC(=O)c2ccco2)cc1C | 21894* | ? | 2 | -2 | -8 | -4
CCc1nnc(NC(=O)C2CCN(c3nc(C)cc(C)n3)CC2)s1 | 24756* | -3 | -6 | 9 | 16 | -2
N#Cc1ccc(C2=NC(C(F)(F)F)(C(F)(F)F)c3c(n(Cc4ccco4)c(=O)[nH]c3=O)N2)cc1 | 23851* | -1 | -1 | 0 | 16 | -2
Cc1cccc(-c2n[nH]c(=S)n2Cc2ccccc2)c1 | 3630 | -1 | -10 | -3 | -5 | 1
N#Cc1nc(COc2ccc(F)cc2)oc1N1CCN(Cc2ccccc2)CC1 | 4287 | 0 | -7 | -3 | -2 | -9
Cc1n[nH]c(=O)c2c(NC(=O)COC(=O)Cc3ccc(Cl)cc3Cl)oc(C)c12 | 5038 | 3 | 9 | -1 | / | -4
O=C(NC1CCOCC1)C1CCC(=O)N(CCc2ccc(Cl)cc2)C1 (stereo not drawn) | 5325 | 0 | -8 | 7 | -17 | -1
COc1ccc(NC(=O)C2(C)Cc3c(-c4ccc(C(N)=O)cc4)ccnc3O2)cn1 (stereo not drawn) | 4084 | 0 | -5 | / | / | -2

Compound activity as filed in PubChem BioAssay.
